Test results published in PubChem BioAssay.
Several values for one entry are separate records, joined by “and”; a condition that tells them apart may be missing. Equal entries are not always repeated. The source holds several records for some structures; these can differ, active in one and inactive in another. Activity calls are given as the source filed them. Unless noted, no rule for the calls is given here.

What was measured:
[1] = system: Wnt5a (protein binding on small-molecule microarray); assay: small molecules binding Wnt5a protein – biophysical, small-molecule microarray, 635/667 nm fluorescence, primary screen (AID 1142); settings: 635 nm fluorescence, higher = more signal;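 also: fluorescence read at 667 nm with signal to noise per printed feature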
[2] = ATP-based viability of Huh7 replicon cells – cell-based, CellTiter-Glo luminescence, basal, 48 h, cytotoxicity control for HCV replication inhibitor project, primary screen (AID 1143); settings: higher = more signal, called active from +8 up or from −8 down;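 also: Huh7 hepatoma cells carrying a hepatitis C replication reporter with no stimulus; test concentration not given here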
[3] = Pseudomonas biofilm growth suppression – PAO1 strain, BacTiter-Glo luminescence, LB-PBS, primary screen (AID 1144); settings: P. aeruginosa PAO1 biofilm, 12 h, higher = more signal
[4] = basal CRE-LacZ reporter activity in PC12 – cell-based, unstimulated, primary screen (AID 1145); settings: no forskolin, luminescence, 4.5 h, higher = more signal, called active from +8 up or from −8 down
[5] = forskolin-driven CRE-LacZ activity in PC12 – cell-based, CRE-LacZ reporter, forskolin-stimulated, primary screen (AID 1146); settings: luminescence, 4.5 h, higher = more signal, called active from +8 up or from −8 down;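 also: PC12 cells with 6xCRE LacZ reporter stimulated by forskolin 10 µM; beta-galactosidase reporter signal reflecting CREB driven transcription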
[6] = biological target: Streptavidin (Streptomyces avidinii) (UniProt P22629); assay: compounds binding control protein streptavidin – biophysical, small-molecule microarray, 635/667 nm fluorescence, artefact control for SMM compound annotation, primary screen (AID 1147); settings: higher = more signal;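 also: signal reflects streptavidin binding to arrayed compounds as a control protein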
[7] = probe aInhba binding on compound microarray – biochemical, small-molecule microarray, 635/667 nm fluorescence, primary screen (AID 1148); settings: higher = more signal;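 also: score merges 667nm spot fluorescence with signal-to-noise for antibody binding to printed compounds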
[8] = biological target: Torsin-1A (Homo sapiens) (UniProt O14656); assay: TOR1A wild-type binding on microarray – cell lysate, small-molecule microarray, lysate, 635/667 nm, primary screen (AID 1149); settings: COS7 hTOR1A-WT lysate, 635 nm fluorescence, higher = more signal
[9] = biological target: Torsin-1A (Homo sapiens) (UniProt O14656); assay: torsin A mutant lysate binding on microarrays – cell lysate, small-molecule microarray, COS7 lysate, 635/667 nm fluorescence, primary screen (AID 1150); settings: COS7 hTOR1A mutant lysate, 635 nm fluorescence, higher = more signal;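 also: score pools 667 nm emission and signal to noise measuring lysate protein binding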
[10] = system: Sonic hedgehog protein (Shh); assay: Sonic hedgehog microarray binding compounds – biochemical, small-molecule microarray, 635/667 nm fluorescence, primary screen (AID 1151); settings: 635 nm fluorescence, higher = more signal;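 also: Shh protein binding to compounds spotted on small-molecule microarray slides; score combines spot fluorescence intensity with signal-to-noise across triplicate slides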
[11] = optical density shifts of acrAB sulA E. coli – strain DRC41, OD650, 48 h, E. coli filamentation inducer project, primary screen (AID 1152); settings: higher = more signal, called active from +8 up or from −8 down;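 also: E. coli MC1000 strain DRC41 lacking acrAB efflux pump and sulA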
[12] = probe aLefty1 binding on compound microarray – biochemical, small-molecule microarray, 635/667 nm fluorescence, primary screen (AID 1153); settings: higher = more signal;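 also: score merges spot fluorescence with signal-to-noise ratio from the scanned slide images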
[13] = plasmodial surface anion channel blockers, osmotic lysis – cell-based, P. falciparum Indochina, OD700, 1 h, primary screen (AID 1154); settings: P. falciparum Indochina infected RBC osmotic lysis, higher = more signal, called active from +8 up or from −8 down
[14] = plasmodial surface anion channel blockers, osmotic lysis – cell-based, P. falciparum Indochina, OD700, 2 h, primary screen (AID 1155);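 also: lysis reports solute entry through the parasite surface anion channel PSAC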; settings: P. falciparum Indochina infected erythrocytes, higher = more signal, called active from +8 up or from −8 down
[15] = changes in parasitized red cell lysis, either direction – P. falciparum Indochina, OD700, 3 h, PSAC antagonist project, primary screen (AID 1156); settings: P. falciparum-infected erythrocytes, osmotic lysis, higher = more signal, called active from +8 up or from −8 down
[16] = plasmodial surface anion channel blockers, osmotic lysis – cell-based, P. falciparum Indochina, OD700, 18 h, primary screen (AID 1157); settings: P. falciparum Indochina infected erythrocytes, osmotic lysis OD700, 18 h; higher = more signal, called active from +8 up or from −8 down
[17] = S6 kinase pathway phospho-S6 level changes – cell-based, A549, cytoblot, luminescence, serum-stimulated, primary screen (AID 1158); settings: 5 h, higher = more signal;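 also: serum-stimulated A549 lung adenocarcinoma cells; signal is phosphorylated S6 detected by cytoblot immunostaining with HRP secondary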
[18] = biological target: NADPH oxidase 2 (Homo sapiens) (UniProt P04839); assay: compounds shifting NOX2 Amplex Red fluorescence – cell-based, HEK293-NOX2, PMA-stimulated, NOX inhibitor project, primary screen (AID 1159); settings: 45 min, higher = more signal, called active from +8 up or from −8 down; also: test concentration not given here
[19] = biological target: NADPH oxidase 4 (Homo sapiens) (UniProt Q9NPH5); assay: compounds shifting NOX4 Amplex Red fluorescence – cell-based, HEK293-NOX4, tetracycline-induced, NOX inhibitor project, primary screen (AID 1160); settings: HEK293-NOX4, Amplex Red H2O2 fluorescence, 45 min; higher = more signal, called active from +8 up or from −8 down
[20] = biological target: NADPH oxidase 5 (Homo sapiens) (UniProt Q96PH1); assay: compounds shifting NOX5 Amplex Red fluorescence – cell-based, HEK293-NOX5, NOX inhibitor project, primary screen (AID 1161); settings: HEK293-NOX5, ionomycin, 45 min, higher = more signal
Chain of NADPH oxidase 5 (Homo sapiens) (Q96PH1 whole entry, looked up): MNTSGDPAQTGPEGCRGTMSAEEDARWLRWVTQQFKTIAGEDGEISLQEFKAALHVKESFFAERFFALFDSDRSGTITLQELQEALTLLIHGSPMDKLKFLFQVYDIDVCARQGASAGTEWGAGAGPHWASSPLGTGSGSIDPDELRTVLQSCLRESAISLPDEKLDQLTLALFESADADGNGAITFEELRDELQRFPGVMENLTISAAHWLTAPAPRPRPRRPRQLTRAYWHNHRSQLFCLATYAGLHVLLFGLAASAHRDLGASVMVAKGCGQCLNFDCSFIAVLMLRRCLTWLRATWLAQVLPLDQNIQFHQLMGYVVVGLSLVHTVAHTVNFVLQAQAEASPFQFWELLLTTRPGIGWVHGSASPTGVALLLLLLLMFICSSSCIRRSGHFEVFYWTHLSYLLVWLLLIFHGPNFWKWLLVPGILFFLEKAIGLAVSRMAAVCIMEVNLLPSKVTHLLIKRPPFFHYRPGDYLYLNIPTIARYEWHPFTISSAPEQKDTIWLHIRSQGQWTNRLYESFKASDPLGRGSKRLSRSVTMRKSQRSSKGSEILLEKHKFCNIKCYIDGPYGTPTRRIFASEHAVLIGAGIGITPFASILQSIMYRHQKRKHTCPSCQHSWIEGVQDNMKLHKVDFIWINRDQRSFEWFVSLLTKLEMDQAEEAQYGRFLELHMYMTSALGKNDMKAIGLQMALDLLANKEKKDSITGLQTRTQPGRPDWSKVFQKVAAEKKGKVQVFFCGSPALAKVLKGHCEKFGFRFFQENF

Chain of NADPH oxidase 4 (Homo sapiens) (Q9NPH5 whole entry, looked up): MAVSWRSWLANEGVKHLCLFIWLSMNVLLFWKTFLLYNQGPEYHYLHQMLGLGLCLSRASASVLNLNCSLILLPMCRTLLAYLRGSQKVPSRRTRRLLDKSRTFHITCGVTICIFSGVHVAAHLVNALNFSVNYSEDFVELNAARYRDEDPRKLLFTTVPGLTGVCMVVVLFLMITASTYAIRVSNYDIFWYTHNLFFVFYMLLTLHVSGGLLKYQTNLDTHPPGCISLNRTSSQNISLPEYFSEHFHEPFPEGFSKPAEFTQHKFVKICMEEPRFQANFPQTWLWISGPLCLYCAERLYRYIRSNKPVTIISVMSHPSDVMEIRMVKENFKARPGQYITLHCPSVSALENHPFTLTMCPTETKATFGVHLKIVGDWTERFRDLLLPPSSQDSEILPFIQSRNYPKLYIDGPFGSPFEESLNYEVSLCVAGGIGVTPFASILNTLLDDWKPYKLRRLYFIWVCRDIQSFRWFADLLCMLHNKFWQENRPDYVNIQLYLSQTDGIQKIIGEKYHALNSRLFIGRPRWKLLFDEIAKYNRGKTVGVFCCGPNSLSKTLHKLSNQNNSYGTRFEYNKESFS
Chain of NADPH oxidase 2 (Homo sapiens) (P04839 whole entry, looked up): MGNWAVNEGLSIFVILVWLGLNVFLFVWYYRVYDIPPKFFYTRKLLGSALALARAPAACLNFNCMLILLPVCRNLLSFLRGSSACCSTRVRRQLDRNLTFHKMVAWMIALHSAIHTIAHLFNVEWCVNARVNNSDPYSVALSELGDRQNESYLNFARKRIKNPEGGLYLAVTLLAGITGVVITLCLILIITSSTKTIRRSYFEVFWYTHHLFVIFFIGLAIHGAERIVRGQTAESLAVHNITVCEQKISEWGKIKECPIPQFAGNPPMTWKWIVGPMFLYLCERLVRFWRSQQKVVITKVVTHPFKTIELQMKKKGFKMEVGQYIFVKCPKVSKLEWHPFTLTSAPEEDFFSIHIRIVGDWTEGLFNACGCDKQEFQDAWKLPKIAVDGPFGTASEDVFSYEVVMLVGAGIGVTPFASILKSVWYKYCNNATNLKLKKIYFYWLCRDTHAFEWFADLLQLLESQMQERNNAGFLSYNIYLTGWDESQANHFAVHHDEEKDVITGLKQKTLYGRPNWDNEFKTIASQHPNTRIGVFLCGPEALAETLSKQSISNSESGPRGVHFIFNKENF
Chain of Streptavidin (Streptomyces avidinii) (P22629 whole entry, looked up): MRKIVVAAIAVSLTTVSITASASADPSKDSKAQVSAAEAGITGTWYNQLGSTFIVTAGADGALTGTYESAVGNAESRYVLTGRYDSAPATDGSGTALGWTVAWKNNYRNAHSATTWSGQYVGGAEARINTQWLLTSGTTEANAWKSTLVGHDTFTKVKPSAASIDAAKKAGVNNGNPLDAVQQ
Chain of Torsin-1A (Homo sapiens) (O14656 whole entry, looked up): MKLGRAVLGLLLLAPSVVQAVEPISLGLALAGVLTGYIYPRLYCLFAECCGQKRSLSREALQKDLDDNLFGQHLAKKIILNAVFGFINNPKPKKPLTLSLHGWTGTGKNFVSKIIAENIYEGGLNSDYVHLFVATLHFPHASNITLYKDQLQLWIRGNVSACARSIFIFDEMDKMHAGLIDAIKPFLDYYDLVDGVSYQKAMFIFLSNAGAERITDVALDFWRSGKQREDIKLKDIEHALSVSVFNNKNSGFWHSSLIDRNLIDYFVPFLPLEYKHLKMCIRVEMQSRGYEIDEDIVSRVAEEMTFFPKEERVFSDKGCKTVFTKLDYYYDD

| Compound | composite z-score [1] | z-score [2] | z-score [3] | z-score [4] | z-score [5] | composite z-score [6] | composite z-score [7] | composite z-score [8] | composite z-score [9] | composite z-score [10] | z-score [11] | composite z-score [12] | z-score [13] | z-score [14] | z-score [15] | z-score [16] | z-score [17] | z-score [18] | z-score [19] | z-score [20] |
| --- | --- | --- | --- | --- | --- | --- | --- | --- | --- | --- | --- | --- | --- | --- | --- | --- | --- | --- | --- | --- |
| C=CCN(CCCC)C(=O)C1N(C(C)(C)CO)C(=O)C2C(C(=O)O)C3C=CC21O3 (centres undefined) | -1.3 and -0.176 | 0.194 (inactive) and -0.11 (inactive) | 0.264 (inactive) and 1.42 (inactive) | -0.627 (inactive) and -0.611 (inactive) | -0.414 (inactive) and -0.388 (inactive) | -1.54 and -1.29 | -0.208 and -0.157 | -2.92 and -2.18 | -2.77 and -2.67 | -1.07 and -0.475 | -0.2 (inactive) and -0.302 (inactive) | -0.255 and -0.488 | 0.109 (inactive) and 0.0708 (inactive) | 0.134 (inactive) and 0.354 (inactive) | -0.724 (inactive) and -1.27 (inactive) | 0.0135 (inactive) and -0.109 (inactive) | 0.301 and -0.335 | 0.209 (inactive) and 0.495 (inactive) | 0.0887 (inactive) and -0.0844 (inactive) | 0.616 and 0.0892 |
| CCOC(=O)C[C@H]1[C@H](OC(=O)c2ccccc2-c2ccccc2)[C@@H](NC(=O)c2ccccc2)c2cc(OCCCO)ccc2N1C(=O)c1ccc2ccccc2n1 | 0.103 and 0.147 | -0.616 (inactive) and 0.662 (inactive) | 0.559 (inactive) and 0.171 (inactive) | 9.27 (active) and -0.23 (inactive) | 0.158 (inactive) and -0.583 (inactive) | -0.0119 and 1.12 | 0.216 and 0.0047 | 0.144 and 0.158 | 0.0956 and 0.344 | 0.502 and 1.8 | 0.869 (inactive) and -0.664 (inactive) | 0.126 and 0.341 | 5.24 (inactive) and 2.8 (inactive) | 0.709 (inactive) and 0.295 (inactive) | 0.195 (inactive) and -0.416 (inactive) | 0.353 (inactive) and 0.188 (inactive) | 0.649 and -0.172 | -0.556 (inactive) and -1.18 (inactive) | 0.848 (inactive) and 0.921 (inactive) | 2.2 and 0.732 |
| C=C[C@H](OC)[C@@H](O)c1ccc(OCCO)cc1 | -0.181 and -0.509 | -0.238 (inactive) and 0.881 (inactive) | -0.354 (inactive) and -1.35 (inactive) | 0.833 (inactive) and -0.0533 (inactive) | 0.2 (inactive) and -1.46 (inactive) | -1.59 and -1.75 | -0.258 and -0.244 | -1.15 and -1.11 | -0.812 and -1.99 | -0.459 and -0.143 | -0.389 (inactive) and 0.805 (inactive) | -0.328 and -0.147 | 0.749 (inactive) and 0.142 (inactive) | 0.305 (inactive) and 0.0012 (inactive) | -0.442 (inactive) and -0.321 (inactive) | 0.0568 (inactive) and 0.352 (inactive) | 0.136 and 0.135 | 0.844 (inactive) and -0.354 (inactive) | -1.32 (inactive) and -0.339 (inactive) | -0.372 and 0.317 |
| CC(C)N1CC=CC23O[C@@H]4C=CCCOC(=O)C4[C@H]2C(=O)N(C(C)CO)[C@@H]3C1=O (some centres undefined) | 0.797 and -0.143 | -0.909 (inactive) and 0.0354 (inactive) | – | -0.631 (inactive) and -0.753 (inactive) | -0.0522 (inactive) and -0.428 (inactive) | -0.55 and 1.17 | -0.128 and -0.176 | 0.0687 and -0.403 | -0.0439 and 0.0427 | -0.0042 and -0.188 | 2.39 (inactive) and 2.01 (inactive) | 0.0004 and -0.147 | 0.339 (inactive) and 1.47 (inactive) | -0.917 (inactive) and -0.564 (inactive) | -0.0544 (inactive) and 0.331 (inactive) | -1.54 (inactive) and -0.97 (inactive) | 0.22 and -0.109 | 1.94 (inactive) and 1.59 (inactive) | 0.808 (inactive) and 0.594 (inactive) | 2.17 and 1.76 |
| C#CCCCON=C1C[C@@H](O)[C@@H](O)[C@@H]2[C@@H]3C(=O)N(C4CCCCC4)C(=O)[C@@H]3CC[C@H]12 | -0.176 | -0.379 (inactive) | 0.353 (inactive) | -0.474 (inactive) | -0.236 (inactive) | 1.03 | -0.101 | 1.06 | 0.0924 | -0.105 | 0.747 (inactive) | -0.147 | 0.869 (inactive) | -0.68 (inactive) | 0.403 (inactive) | -0.113 (inactive) | -0.126 | -1.26 (inactive) | -0.426 (inactive) | -2.7 |
| COCn1c2ccccc2c2nnc(C(C)=O)nc21 | -0.122 and 0.0561 | -2.71 (inactive) and -2.58 (inactive) | -0.843 (inactive) and -0.869 (inactive) | 0.11 (inactive) and -0.0732 (inactive) | 0.353 (inactive) and 0.754 (inactive) | -0.121 and -0.232 | -0.274 and 0.0111 | 0.331 and 0.417 | -0.302 and 0.13 | 0.479 and 0.343 | -1.46 (inactive) and -0.426 (inactive) | -0.103 and -0.0111 | 1.91 (inactive) and 0.558 (inactive) | -0.781 (inactive) and -1.09 (inactive) | 0.68 (inactive) and 1.07 (inactive) | -1.28 (inactive) and -1.44 (inactive) | 2.52 and 1.53 | -0.424 (inactive) and -0.738 (inactive) | -0.773 (inactive) and -0.0619 (inactive) | -2.97 and -3.35 |
